From PubChem BioAssay (NCATS) come the findings set out here.

SMILES strings stand for the structures. Where “and” joins values, the source holds several entries; their conditions need not be identical. Equal entries are not always repeated. Inconclusive results are not listed. Unmarked numbers belong to inactive results. Calls of active or inactive are those of the source. Calls follow the shape of the dose curve; as a rule, active = well fitted cell-killing curve with a large enough effect; inconclusive = small, poorly fitted or top-dose-only effect, or effect the other way; inactive = flat fitted curve, though single readings scatter.
% is scaled to controls: 0 for no effect and ±100 for the full control effect.

The nature of the first experiment: qHTS assay for cell viability of HEK293 cells (AID 743288). Also: nearly all actives have a fitted effect of over 50% in size. The following applies: ATP luminescence (CellTiter-Glo), 18 h, hits give low values. The essentials: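 Luminescent ATP quantitation served as the viability read-out. Cells (parental HEK293, 2,000/well) received compounds after at least 5 h at 37 C and were exposed for 18 h before a 30 min room-temperature reagent step.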
On the technique in general: Quantitative high-throughput screening tests each substance at several concentrations.
Turning to `CN(C)Cc1ccccc1`, the max response is 0.0798%.

As to `COC(C)=O`, the max response was -4.96%.

Turning to `C=Cc1ccccc1`, the max response is 4.36% and 2.49%.

On to `CCCCCCCC/C=C\CCCCCCCC(=O)OC[C@@H](O)[C@H]1OC[C@H](O)[C@H]1O`, for which the max response was -9.48%.

On to `CCCCCCCCCC(=O)O`, for which the max response was -4.02% and 2.71%.

Turning to `O=C(O)CC(O)(CC(=O)O)C(=O)O`, the max response was -6.07% and -4.96% and -7.26%.

The nature of a further experiment: qHTS assay for cell viability of the p53RE-bla HCT-116 cell line (AID 743292). Also: nearly all actives have a fitted effect of over 55% in size. The following applies: p53RE-bla HCT-116 viability, ATP luminescence, 16 h; series mostly up to 95 µM. In outline: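 Luminescent ATP quantitation (CellTiter-Glo) served as the viability read-out; reagent was added after 16 h compound exposure at 37 C and read after 30 min at room temperature. Cells: p53RE-bla HCT-116, 4,000 per well.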
Take `CN(C)Cc1ccccc1`: the outcome was inactive.

In the case of `COC(C)=O`, the compound was called inactive.

Take `CC(=O)S[C@@H]1CC2=CC(=O)CC[C@]2(C)[C@H]2CC[C@@]3(C)[C@@H](CC[C@@]34CCC(=O)O4)[C@H]12`: the outcome was inactive.

Take `C=Cc1ccccc1`: the compound was classed as inactive.

As for `CCCCCCCC/C=C\CCCCCCCC(=O)OC[C@@H](O)[C@H]1OC[C@H](O)[C@H]1O`, the result was inactive.

As to `CCCCCCCCCC(=O)O`, the compound was classed as inactive.

Turning to `O=C(O)CC(O)(CC(=O)O)C(=O)O`, the call was inactive.
